Activity calls are given as the source filed them. Rule for the calls: active = hit-call score of the fitted dose curve at least 0.9, where 1 is the maximum; inactive = score below 0.9.
Key:
Conditions in all cases: mRNA level, 48 h; actives raise or lower the signal
[1] = read-out: Bcl-2 (BID) gene, BID (gene 637); experiment: LTEA_HepaRG_BID: Life Technologies and Expression Analysis (LTEA) Assay for Bcl-2 (BID) gene using HepaRG (AID 2283476)
Procedure, shortened: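 Gain or loss of BID expression is fitted relative to 0.5% DMSO vehicle. Human HepaRG liver cells received a 48 h chemical exposure over an eight-point concentration range.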

Caspase-3 (Homo sapiens) = Caspase-3 (Homo sapiens) (UniProt P42574); experiment: LTEA_HepaRG_CASP3: Life Technologies and Expression Analysis (LTEA) Assay for cysteine-aspartic acid protease (CASP3) using HepaRG (AID 2283477)
Procedure, shortened: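 Transcript-level assay: CASP3 mRNA in human HepaRG after 48 h treatment, eight half-log concentrations from 100 uM in 0.5% DMSO, quantified by qRT-PCR.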

[2] = read-out: Cytochrome P450 (CYP24A1), CYP24A1 (gene 1591); experiment: LTEA_HepaRG_CYP24A1: Life Technologies and Expression Analysis (LTEA) Assay for Cytochrome P450 (CYP24A1) using HepaRG (AID 2283478)
Procedure, shortened: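 Gene expression of CYP24A1 by TaqMan qRT-PCR in HepaRG after 48 h treatment, highest concentration 100 uM; activity fitted in both directions relative to DMSO vehicle.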

[3] = read-out: Cytochrome P450 (CYP1A2), CYP1A2 (gene 1544); experiment: LTEA_HepaRG_CYP1A2: Life Technologies and Expression Analysis (LTEA) Assay for Cytochrome P450 (CYP1A2) using HepaRG (AID 2283479)
Procedure, shortened: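 In duplicate wells, HepaRG cultures maintained in 0.5% DMSO were treated 48 h across an 8-point, half-log series topping at 100 uM; phenobarbital (1 mM) served as induction control. Expression was read by qRT-PCR.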

[4] = read-out: cysteine-aspartic acid protease (CASP8), CASP8 (gene 841); experiment: LTEA_HepaRG_CASP8: Life Technologies and Expression Analysis (LTEA) Assay for cysteine-aspartic acid protease (CASP8) using HepaRG (AID 2283480)
Procedure, shortened: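 Differentiated HepaRG cells in serum-free induction medium, 48 h exposure, eight-point half-log series from 100 uM in 0.5% DMSO, duplicates. CASP8 mRNA by qRT-PCR, normalized to ACTB, GAPDH, POLR2A; bidirectional fit versus DMSO.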

[5] = read-out: Cytochrome P450 (CYP2B6), CYP2B6 (gene 1555); experiment: LTEA_HepaRG_CYP2B6: Life Technologies and Expression Analysis (LTEA) Assay for Cytochrome P450 (CYP2B6) using HepaRG (AID 2283481)
Procedure, shortened: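 Human HepaRG, 48 h dosing, 0.5% DMSO vehicle, top dose 100 uM. CYP2B6 transcript by qRT-PCR, housekeeping-normalized, bidirectional curve fit.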

[6] = read-out: Cytochrome P450 2C19 (Homo sapiens) (UniProt P33261); experiment: LTEA_HepaRG_CYP2C19: Life Technologies and Expression Analysis (LTEA) Assay for CYP2C19 using HepaRG (AID 2283482)
Procedure, shortened: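 Endpoint: CYP2C19 mRNA change, bidirectional fit vs 0.5% DMSO. Cells: HepaRG, 48 h exposure, eight-point series topping at 100 uM. Quantitation: qRT-PCR normalized to ACTB, GAPDH, POLR2A.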

CYP2C8 (gene 1558) = experiment: LTEA_HepaRG_CYP2C8: Life Technologies and Expression Analysis (LTEA) Assay for CYP2C8 using HepaRG (AID 2283483)
Procedure, shortened: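 Differentiated HepaRG cells in serum-free induction medium exposed 48 h in duplicate to 8 half-log concentrations from 100 uM in 0.5% DMSO. CYP2C8 mRNA by qRT-PCR normalized to ACTB, GAPDH, POLR2A; bidirectional fit versus DMSO.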

CYP2C9 (gene 1559) = experiment: LTEA_HepaRG_CYP2C9: Life Technologies and Expression Analysis (LTEA) Assay for CYP2C9 using HepaRG (AID 2283484)
Procedure, shortened: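 Differentiated human HepaRG cells in serum-free induction medium were exposed 48 h to chemicals in 8-point half-log series from 100 uM (0.5% DMSO), in duplicate. CYP2C9 mRNA was measured by qRT-PCR, normalized to ACTB/GAPDH/POLR2A, with bidirectional fitting versus DMSO.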

CYP2E1 (gene 1571) = experiment: LTEA_HepaRG_CYP2E1: Life Technologies and Expression Analysis (LTEA) Assay for CYP2E1 using HepaRG (AID 2283485)
Procedure, shortened: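 Differentiated HepaRG cells were treated in duplicate for 48 h with chemicals in 0.5% DMSO, from 100 uM downward in half-log dilutions. RNA was then analysed by qRT-PCR for CYP2E1 induction or loss.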

CYP4A11 (gene 1579) = experiment: LTEA_HepaRG_CYP4A11: Life Technologies and Expression Analysis (LTEA) Assay for CYP4A11 using HepaRG (AID 2283486)
Procedure, shortened: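 Human hepatic HepaRG cultures receive duplicate 48 h exposures across a concentration-response series topping at 100 uM. Expression changes in CYP4A11 are measured by qRT-PCR relative to DMSO controls.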

[7] = read-out: Cytochrome P450 3A4 (Homo sapiens) (UniProt P08684); experiment: LTEA_HepaRG_CYP3A4: Life Technologies and Expression Analysis (LTEA) Assay for CYP3A4 using HepaRG (AID 2283487)
Procedure, shortened: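 Differentiated HepaRG cells, plated 48 h, then dosed 48 h in serum-free induction medium with 0.5% DMSO, 8 half-log concentrations up to 100 uM, duplicate. CYP3A4 mRNA by qRT-PCR, normalized to ACTB/GAPDH/POLR2A; bidirectional fit versus DMSO.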

[8] = read-out: DNA damage-inducible transcript 3 (DDIT3), DDIT3 (gene 1649); experiment: LTEA_HepaRG_DDIT3: Life Technologies and Expression Analysis (LTEA) Assay for DNA damage-inducible transcript 3 (DDIT3) using HepaRG (AID 2283488)
Procedure, shortened: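 Changes in DDIT3 transcript, in either direction relative to 0.5% DMSO vehicle, were quantified by TaqMan qRT-PCR after 48 h chemical exposure of HepaRG cells at 8 concentrations, maximum 100 uM.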

[9] = read-out: Pro-epidermal growth factor (Homo sapiens) (UniProt P01133); experiment: LTEA_HepaRG_EGF: Life Technologies and Expression Analysis (LTEA) Assay for Epidermal growth factor (EGF) using HepaRG (AID 2283489)
Procedure, shortened: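 Concentration-response mRNA assay: HepaRG cells dosed 48 h (max 100 uM, 0.5% DMSO), EGF measured by qRT-PCR and normalized to ACTB/GAPDH/POLR2A.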

[10] = read-out: Early growth response protein 1 (EGR1) transcription factor, EGR1 (gene 1958); experiment: LTEA_HepaRG_EGR1: Life Technologies and Expression Analysis (LTEA) Assay for Early growth response protein 1 (EGR1) transcription factor using HepaRG (AID 2283490)
Procedure, shortened: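 Differentiated HepaRG cells in serum-free induction medium exposed 48 hours, duplicate, to 8 half-log concentrations up to 100 uM in 0.5% DMSO. EGR1 mRNA measured by TaqMan qRT-PCR, normalized to ACTB, GAPDH, POLR2A; bidirectional fit versus DMSO.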

[11] = read-out: Ezrin (EZR), EZR (gene 7430); experiment: LTEA_HepaRG_EZR: Life Technologies and Expression Analysis (LTEA) Assay for Ezrin (EZR) using HepaRG (AID 2283491)
Procedure, shortened: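 EZR transcript levels came from Fluidigm qRT-PCR and were normalized to three housekeeping genes after 48 h chemical exposure of HepaRG cells. Dosing used an 8-point half-log series with a 100 uM top concentration in 0.5% DMSO, tested in duplicate; both directions were fitted versus vehicle.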

[12] = read-out: Cytochrome P450 3A7 (Homo sapiens) (UniProt P24462); experiment: LTEA_HepaRG_CYP3A7: Life Technologies and Expression Analysis (LTEA) Assay for CYP3A7 using HepaRG (AID 2283492)
Procedure, shortened: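 qRT-PCR of CYP3A7 in HepaRG lysates after 48 h treatment; concentration-response (8 points, max 100 uM) analysed bidirectionally relative to 0.5% DMSO controls.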

CYP3A5 (gene 1577) = experiment: LTEA_HepaRG_CYP3A5: Life Technologies and Expression Analysis (LTEA) Assay for CYP3A5 using HepaRG (AID 2283493)
Procedure, shortened: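 mRNA induction or loss of CYP3A5 assessed in HepaRG after 48 h dosing, 100 uM top concentration, duplicate wells; TaqMan qRT-PCR with ACTB, GAPDH, POLR2A normalization; 0.5% DMSO as negative control.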

[13] = read-out: Fatty Acid-Binding Protein 1 (FABP1), FABP1 (gene 2168); experiment: LTEA_HepaRG_FABP1: Life Technologies and Expression Analysis (LTEA) Assay for Fatty Acid-Binding Protein 1 (FABP1) using HepaRG (AID 2283494)
Procedure, shortened: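 Differentiated human HepaRG cells exposed 48 h in serum-free induction medium to eight half-log concentrations up to 100 uM (0.5% DMSO), duplicate. FABP1 mRNA by qRT-PCR, normalised to ACTB, GAPDH, POLR2A; bidirectional fitting against DMSO.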

[14] = read-out: Cytochrome P450 4A22 (Homo sapiens) (UniProt Q5TCH4); experiment: LTEA_HepaRG_CYP4A22: Life Technologies and Expression Analysis (LTEA) Assay for Cytochrome P450 4A22 (CYP4A22) using HepaRG (AID 2283495)
Procedure, shortened: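 Concentration-response (8 points, max 100 uM, 0.5% DMSO) in human HepaRG liver cells after 48 h exposure. CYP4A22 mRNA by TaqMan qRT-PCR with housekeeping-gene normalization.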

Measured: AC50

Cytochrome P450 3A4 (Homo sapiens), sequence (P08684 whole entry, looked up): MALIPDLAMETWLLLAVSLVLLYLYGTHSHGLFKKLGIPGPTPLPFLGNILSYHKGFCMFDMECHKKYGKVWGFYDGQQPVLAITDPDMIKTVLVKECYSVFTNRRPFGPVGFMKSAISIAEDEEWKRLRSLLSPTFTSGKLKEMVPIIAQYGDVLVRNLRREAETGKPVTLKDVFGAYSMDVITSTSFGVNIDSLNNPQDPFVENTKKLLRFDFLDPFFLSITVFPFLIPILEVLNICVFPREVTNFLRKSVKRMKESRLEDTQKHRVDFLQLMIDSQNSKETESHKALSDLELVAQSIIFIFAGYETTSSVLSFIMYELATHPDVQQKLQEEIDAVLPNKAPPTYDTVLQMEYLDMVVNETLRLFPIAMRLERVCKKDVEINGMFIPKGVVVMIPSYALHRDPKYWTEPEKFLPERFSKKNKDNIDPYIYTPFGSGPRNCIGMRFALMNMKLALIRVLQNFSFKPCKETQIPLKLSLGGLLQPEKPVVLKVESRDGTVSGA
Cytochrome P450 3A7 (Homo sapiens), sequence (P24462 whole entry, looked up): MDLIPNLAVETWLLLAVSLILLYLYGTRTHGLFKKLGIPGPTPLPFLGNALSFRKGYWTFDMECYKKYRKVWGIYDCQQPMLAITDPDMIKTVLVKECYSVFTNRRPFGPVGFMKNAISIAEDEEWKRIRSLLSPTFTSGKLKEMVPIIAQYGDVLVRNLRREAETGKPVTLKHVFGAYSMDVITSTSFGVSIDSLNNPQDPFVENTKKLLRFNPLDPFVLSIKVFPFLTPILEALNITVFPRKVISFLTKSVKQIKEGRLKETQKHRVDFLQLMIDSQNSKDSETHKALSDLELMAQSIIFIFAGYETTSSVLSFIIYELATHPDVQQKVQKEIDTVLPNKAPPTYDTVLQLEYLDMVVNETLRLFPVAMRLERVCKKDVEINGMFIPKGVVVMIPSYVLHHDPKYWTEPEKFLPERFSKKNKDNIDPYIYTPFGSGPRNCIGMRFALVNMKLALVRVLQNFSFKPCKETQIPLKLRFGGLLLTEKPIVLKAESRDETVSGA
Cytochrome P450 2C19 (Homo sapiens), sequence (P33261 whole entry, looked up): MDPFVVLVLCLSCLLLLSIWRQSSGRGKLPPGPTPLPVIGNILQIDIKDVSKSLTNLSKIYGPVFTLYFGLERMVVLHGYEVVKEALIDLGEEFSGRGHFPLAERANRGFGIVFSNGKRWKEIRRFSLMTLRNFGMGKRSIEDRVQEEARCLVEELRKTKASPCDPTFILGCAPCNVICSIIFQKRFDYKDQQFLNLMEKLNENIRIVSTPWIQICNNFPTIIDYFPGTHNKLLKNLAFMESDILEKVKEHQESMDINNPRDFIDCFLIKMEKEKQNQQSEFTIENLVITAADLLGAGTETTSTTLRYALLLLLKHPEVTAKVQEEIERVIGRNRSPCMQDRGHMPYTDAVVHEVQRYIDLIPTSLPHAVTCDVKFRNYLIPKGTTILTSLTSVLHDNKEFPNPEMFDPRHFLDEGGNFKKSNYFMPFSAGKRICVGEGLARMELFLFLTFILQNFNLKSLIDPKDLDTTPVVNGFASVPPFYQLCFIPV
Caspase-3 (Homo sapiens), sequence (P42574 whole entry, looked up): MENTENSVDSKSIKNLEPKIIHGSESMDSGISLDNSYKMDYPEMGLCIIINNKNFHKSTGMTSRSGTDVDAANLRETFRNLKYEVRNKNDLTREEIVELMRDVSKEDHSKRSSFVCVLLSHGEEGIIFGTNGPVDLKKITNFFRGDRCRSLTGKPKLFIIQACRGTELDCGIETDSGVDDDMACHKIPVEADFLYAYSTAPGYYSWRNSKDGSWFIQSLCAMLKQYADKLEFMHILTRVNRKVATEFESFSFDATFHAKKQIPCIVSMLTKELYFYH

CCCCCCCCCc1ccc(O)cc1
active: CYP4A11 (gene 1579) 33.5 µM | [13] 50 µM | [14] 31.9 µM
inactive: all other assays above

COc1ccc(O)c(C(C)(C)C)c1
not listed: [7]
inactive: all other assays above

C1CC2OC2CC1C1CO1 (stereo not given)
active: [5] 7.5 µM
not listed: [2]
inactive: all other assays above

Clc1ccc(Cl)cc1
inactive: all assays above

CC1=C2C[C@H]3[C@@H](CC=C4C[C@@H](O)CC[C@@]43C)[C@@H]2CC[C@]12O[C@@H]1C[C@H](C)CN[C@H]1[C@H]2C
not listed: [2]
inactive: all other assays above

ClC1=C(Cl)[C@]2(Cl)[C@@H]3[C@@H]4C[C@@H]([C@H]5O[C@@H]45)[C@@H]3[C@@]1(Cl)C2(Cl)Cl
active: Caspase-3 (Homo sapiens) 0.0261 µM | [5] 1.58 µM | [6] 12.3 µM | CYP2E1 (gene 1571) 22.4 µM | CYP4A11 (gene 1579) 31.5 µM | [8] 62.8 µM | [13] 0.0265 µM | [14] 34.2 µM
not listed: CYP2C8 (gene 1558) | [7]
inactive: all other assays above
